# Results reported in PubChem BioAssay (EPA / NIEHS).
# Results filed as inconclusive are left out. Active and inactive are the calls of the source. Rule for the calls: active = hit-call score of the fitted dose curve at least 0.9, where 1 is the maximum; inconclusive = response in the unintended direction; inactive = score below 0.9.
# What was measured:
# Adra2b (gene 24174) = Adra2b (gene 24174) (UniProt P19328); assay: NVS_GPCR_rmAdra2B: NovaScreen (NVS) G Protein-Coupled Receptor Assay for hybird cells Adrenergic, Alpha 2B Receptor (Adra2B) (AID 2283306)
# Chain of Adra2b (gene 24174) (P19328 whole entry, looked up): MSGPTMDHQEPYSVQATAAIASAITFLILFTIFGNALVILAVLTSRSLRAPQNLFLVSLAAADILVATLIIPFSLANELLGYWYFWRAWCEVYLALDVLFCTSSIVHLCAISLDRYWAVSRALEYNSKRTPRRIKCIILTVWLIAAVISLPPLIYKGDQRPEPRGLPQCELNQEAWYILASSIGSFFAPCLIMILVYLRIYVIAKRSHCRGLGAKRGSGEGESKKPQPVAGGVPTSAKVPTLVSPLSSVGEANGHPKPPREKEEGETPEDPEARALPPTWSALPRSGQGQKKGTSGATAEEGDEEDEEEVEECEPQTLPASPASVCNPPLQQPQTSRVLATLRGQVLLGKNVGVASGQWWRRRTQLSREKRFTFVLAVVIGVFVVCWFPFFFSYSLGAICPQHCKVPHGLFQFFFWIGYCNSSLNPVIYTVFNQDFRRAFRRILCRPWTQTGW
# In short: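 Compounds screened first at 25 uM in duplicate, with actives followed up in concentration-response; specific radioligand displacement from hybrid neuroglioma/blastoma cell membrane preparations measured by filter scintillation counting after 1 h, normalized to DMSO.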
# [1] = biological target: rat Neurokinin-1 Receptor (NK1), Tacr1 (gene 24807) (UniProt P14600); assay: NVS_GPCR_rNK1: NovaScreen (NVS) G Protein-Coupled Receptor Assay for rat Neurokinin-1 Receptor (NK1) (AID 2283309)
# Chain of rat Neurokinin-1 Receptor (NK1), Tacr1 (gene 24807) (P14600 whole entry, looked up): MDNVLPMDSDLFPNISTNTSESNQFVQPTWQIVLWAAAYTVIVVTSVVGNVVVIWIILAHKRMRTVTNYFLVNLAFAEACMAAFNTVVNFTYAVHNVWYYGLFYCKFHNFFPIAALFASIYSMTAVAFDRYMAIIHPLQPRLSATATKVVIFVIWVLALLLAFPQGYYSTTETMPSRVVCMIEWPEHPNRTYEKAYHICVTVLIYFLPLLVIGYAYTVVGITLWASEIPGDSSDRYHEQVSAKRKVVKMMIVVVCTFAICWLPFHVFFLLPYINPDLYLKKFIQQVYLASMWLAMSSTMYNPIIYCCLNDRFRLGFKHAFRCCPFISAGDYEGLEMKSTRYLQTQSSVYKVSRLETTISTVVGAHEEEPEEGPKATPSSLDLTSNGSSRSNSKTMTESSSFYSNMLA
# In short: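 Competitive radioligand binding to NK1 in rat submaxillary membranes, 1 h incubation, filtration and scintillation read-out. Compounds first screened at 25 uM in duplicate, then concentration-response for actives; signal loss relative to DMSO.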
# [2] = biological target: rat Opioid Receptor, Non-selective Sodium (Na+) Binding, Oprm1 (gene 25601) (UniProt P33535); assay: NVS_GPCR_rOpiate_NonSelectiveNa: NovaScreen (NVS) G Protein-Coupled Receptor Assay for rat Opioid Receptor, Non-selective Sodium (Na+) Binding (AID 2283311)
# Chain of rat Opioid Receptor, Non-selective Sodium (Na+) Binding, Oprm1 (gene 25601) (P33535 whole entry, looked up): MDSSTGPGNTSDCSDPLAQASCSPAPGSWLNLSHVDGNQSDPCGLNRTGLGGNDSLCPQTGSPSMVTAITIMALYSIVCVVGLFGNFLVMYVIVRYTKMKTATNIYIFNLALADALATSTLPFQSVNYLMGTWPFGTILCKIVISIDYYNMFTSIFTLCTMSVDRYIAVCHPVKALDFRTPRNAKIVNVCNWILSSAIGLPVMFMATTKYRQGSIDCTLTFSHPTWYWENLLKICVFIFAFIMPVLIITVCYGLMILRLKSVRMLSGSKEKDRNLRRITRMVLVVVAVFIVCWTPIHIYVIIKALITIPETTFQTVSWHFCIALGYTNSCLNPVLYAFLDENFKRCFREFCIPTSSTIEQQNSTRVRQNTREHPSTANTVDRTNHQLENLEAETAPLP
# In short: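 Filtration radioligand binding on rat forebrain membrane preparations, read 1.5 h after dosing. Single-concentration 25 µM primary screen in duplicate, followed by singleton concentration series to 50 µM max for actives; DMSO baseline.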
# [3] = NVS_IC_rCaDHPRCh_L: NovaScreen (NVS) Ion Channel Assay for rat Calcium Channel, Type L, Dihydropyridine Site (CaDHPRCh_L) (AID 2283320)
# In short: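 Rat cortex membrane preparation; dihydropyridine-site radioligand displacement read 1 h post-dose by filtration and scintillation. Primary single-point screen 25 uM in duplicate, then concentration series to 50 uM maximum; DMSO as negative control.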
# [4] = biological target: Sodium channel protein type 1 subunit alpha (Rattus norvegicus) (UniProt P04774); assay: NVS_IC_rNaCh_site2: NovaScreen (NVS) Ion Channel Assay for rat Sodium Channel, Site 2 (NaCh) (AID 2283322);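 note: hit means loss of radioligand binding signal relative to DMSO so AC50 marks displacement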
# In short: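 Initial duplicate single-point testing at 25 uM, followed by concentration-response runs for actives. Binding of radioligand to rat forebrain membranes quantified after 1 h via filter-based radiodetection.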
# [5] = biological target: rat Opioid Receptor, Non-selective Binding, Oprm1 (gene 25601) (UniProt P33535); assay: NVS_GPCR_rOpiate_NonSelective: NovaScreen (NVS) G Protein-Coupled Receptor Assay for rat Opioid Receptor, Non-selective Binding (AID 2283318)
# Chain of rat Opioid Receptor, Non-selective Binding, Oprm1 (gene 25601) (P33535 whole entry, looked up): as above
# In short: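 Filter-based radioligand displacement using rat forebrain membrane preparations, measured 1.5 h post-dosing. Single-concentration duplicate screen at 25 uM, follow-up in concentration series; activity taken as signal loss relative to DMSO.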
# [6] = biological target: rat Glutamate, NMDA Agonist Site (GluNMDA), Grin1 (gene 24408) (UniProt P35439); assay: NVS_LGIC_rGluNMDA_Agonist: NovaScreen (NVS) Ligand-Gated Ion Channel Assay for rat Glutamate, NMDA Agonist Site (GluNMDA) (AID 2283327)
# In short: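 Radioligand displacement at the agonist site on rat forebrain membrane preparations, read by filter scintillation after 1 h. Chemicals were first run at 25 uM in duplicate; those passing threshold were titrated to a 50 uM maximum.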
# [7] = biological target: human Constitutive Androstane Receptor (CAR), NR1I3 (gene 9970) (UniProt Q14994); assay: NVS_NR_hCAR_Agonist: NovaScreen (NVS) Nuclear Receptor Binding Assay for human Constitutive Androstane Receptor Agonism (CAR) (AID 2283328)
# Chain of human Constitutive Androstane Receptor (CAR), NR1I3 (gene 9970) (Q14994 whole entry, looked up): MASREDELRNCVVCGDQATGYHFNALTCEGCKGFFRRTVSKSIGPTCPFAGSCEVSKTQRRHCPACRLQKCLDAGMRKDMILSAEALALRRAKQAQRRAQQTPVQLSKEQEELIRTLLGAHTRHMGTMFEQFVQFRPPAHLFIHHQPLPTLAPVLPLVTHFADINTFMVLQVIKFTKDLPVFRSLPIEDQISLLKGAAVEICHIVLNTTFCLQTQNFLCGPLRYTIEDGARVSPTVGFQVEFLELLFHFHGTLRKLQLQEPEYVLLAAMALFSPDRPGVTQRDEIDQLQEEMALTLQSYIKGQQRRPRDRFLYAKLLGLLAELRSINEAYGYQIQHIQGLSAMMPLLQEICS
# In short: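 Actives from a 25 uM duplicate screen were retested in singleton concentration series to 50 uM max. Biochemical TR-FRET assay on extracted CAR protein measured 1 h post-dose, with signal increase over DMSO control.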
# [8] = biological target: rat Neonicotinoid receptor (NNR), Chrna7 (gene 25302) (UniProt Q05941); assay: NVS_LGIC_rNNR_BungSens: NovaScreen (NVS) Ligand-Gated Ion Channel Assay for rat Neonicotinoid receptor (NNR) (AID 2283315)
# Chain of rat Neonicotinoid receptor (NNR), Chrna7 (gene 25302) (Q05941 whole entry, looked up): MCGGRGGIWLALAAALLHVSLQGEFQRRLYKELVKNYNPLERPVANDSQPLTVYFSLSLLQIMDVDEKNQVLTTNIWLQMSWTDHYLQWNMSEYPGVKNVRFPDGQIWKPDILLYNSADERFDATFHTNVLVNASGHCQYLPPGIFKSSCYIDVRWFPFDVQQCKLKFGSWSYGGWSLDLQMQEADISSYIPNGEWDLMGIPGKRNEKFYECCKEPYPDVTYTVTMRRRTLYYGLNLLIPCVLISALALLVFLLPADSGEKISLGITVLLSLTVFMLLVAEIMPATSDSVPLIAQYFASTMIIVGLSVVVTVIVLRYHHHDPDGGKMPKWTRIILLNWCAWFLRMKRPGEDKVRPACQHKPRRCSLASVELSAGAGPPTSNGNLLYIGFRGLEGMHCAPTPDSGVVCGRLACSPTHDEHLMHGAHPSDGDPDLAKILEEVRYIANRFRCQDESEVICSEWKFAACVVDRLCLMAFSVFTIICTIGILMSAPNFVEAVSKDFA
# In short: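 Rat cortical membrane preparation incubated 2.5 h with tritiated or iodinated radioligand and test chemical. Bound radioactivity was filtered and counted by scintillation, and displacement was analysed against DMSO.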
# [9] = biological target: rat Histamine Receptor (H3), Hrh3 (gene 85268) (UniProt Q9QYN8); assay: NVS_GPCR_rH3: NovaScreen (NVS) G Protein-Coupled Receptor Assay for rat Histamine Receptor (H3) (AID 2283303)
# Chain of rat Histamine Receptor (H3), Hrh3 (gene 85268) (Q9QYN8 whole entry, looked up): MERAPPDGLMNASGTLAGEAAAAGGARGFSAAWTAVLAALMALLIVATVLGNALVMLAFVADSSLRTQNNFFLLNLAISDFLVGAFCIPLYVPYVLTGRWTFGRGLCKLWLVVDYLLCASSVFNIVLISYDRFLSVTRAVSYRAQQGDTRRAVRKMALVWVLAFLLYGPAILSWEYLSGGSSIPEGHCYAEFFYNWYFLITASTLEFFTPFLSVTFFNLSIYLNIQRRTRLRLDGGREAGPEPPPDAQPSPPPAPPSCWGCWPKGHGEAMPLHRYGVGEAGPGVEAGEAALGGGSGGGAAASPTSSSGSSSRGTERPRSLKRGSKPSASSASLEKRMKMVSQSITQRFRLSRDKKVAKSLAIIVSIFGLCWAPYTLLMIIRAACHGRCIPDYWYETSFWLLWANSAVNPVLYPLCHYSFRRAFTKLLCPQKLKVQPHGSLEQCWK
# In short: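 Filter-binding radioligand competition on rat forebrain membranes, 1 h incubation; compounds screened at 25 µM in duplicate and followed in concentration series to 50 µM, loss of bound signal vs DMSO.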
smiles,measurement,setting,value
CN1CCN(Cc2cc(-c3ccc4[nH]c(=O)oc4c3)co2)[C@@H](c2ccc(F)cc2)C1,AC50,Adra2b (gene 24174),15.8 µM (active)
same,AC50,[1],22 µM (active)
same,outcome,[2],inactive
same,AC50,[3],15 µM (active)
same,AC50,[4],7.72 µM (active)
Oc1ccc2c(c1)OC[C@@H](N1CCC(O)(c3ccc(F)cc3)CC1)[C@H]2O,outcome,[2],inactive
same,outcome,[5],inactive
same,outcome,[4],inactive
same,outcome,[6],inactive
same,outcome,[7],inactive
CCCCC(CC)COC(=O)CC(C(=O)OCC(CC)CCCC)S(=O)(=O)O (centres undefined),AC50,Adra2b (gene 24174),22.4 µM (active)
same,outcome,[4],inactive
same,AC50,[6],38.3 µM (active)
CCOC(=O)C(C)(C)Oc1ccc(Cl)cc1,outcome,[1],inactive
same,outcome,[8],inactive
CNCc1cc(F)ccc1Oc1ccc(Cl)c(Cl)c1,outcome,[9],inactive
same,AC50,Adra2b (gene 24174),8.41 µM (active)
same,AC50,[2],25 µM (active)
same,AC50,[8],28.5 µM (active)
